# The source made the active and inactive calls.
# Tests used:
# [1] = binders of probe aFSTL3 on microarray, primary screen, stem cell growth factor project, biochemical, small-molecule microarray, fluorescence 635/667 (AID 1064); settings: higher = more signal;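 further: measures binding of the biotinylated anti-FSTL3 antibody to printed compounds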
# [2] = binders from COS7 lysate, DM2A8 probe, primary screen, torsin A project, cell lysate, small-molecule microarray, fluorescence 635/667 (AID 1065); settings: higher = more signal, COS7 lysate expressing mutant human TOR1A
# [3] = binders of probe aFGF2 on microarray, primary screen, stem cell growth factor project, biochemical, small-molecule microarray, fluorescence 635/667 (AID 1067); settings: higher = more signal;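 further: measures binding of biotinylated aFGF2 protein to printed compounds on slides; z-score merges feature fluorescence and signal-to-noise across triplicate slides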
# [4] = binders of probe aFGF10 on microarray, primary screen, stem cell growth factor project, biochemical, small-molecule microarray, fluorescence 635/667 (AID 1071); settings: higher = more signal;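 further: score merges 667 nm spot intensity and signal to noise from triplicate slides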
# [5] = molecular target: Neurogenic locus notch homolog protein 2 (Homo sapiens) (UniProt Q04721); assay: Notch2 binders on small-molecule microarrays, primary screen, biochemical, small-molecule microarray, 635 nm fluorescence, stem cell growth factors (AID 1073); settings: Notch2 binding, higher = more signal
# [6] = molecular target: Pro-neuregulin-1, membrane-bound isoform (Homo sapiens) (UniProt Q02297); assay: NRG1 binders on small-molecule microarrays, primary screen, psychiatric disease protein project, biochemical, small-molecule microarray, fluorescence 635/667 (AID 1075); settings: NRG1 binding, 635 nm fluorescence, higher = more signal;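 further: score combines 667 nm spot fluorescence with signal to noise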
# Pro-neuregulin-1, membrane-bound isoform (Homo sapiens), sequence (Q02297 whole entry, looked up, the tested form may be a part, canonical isoform): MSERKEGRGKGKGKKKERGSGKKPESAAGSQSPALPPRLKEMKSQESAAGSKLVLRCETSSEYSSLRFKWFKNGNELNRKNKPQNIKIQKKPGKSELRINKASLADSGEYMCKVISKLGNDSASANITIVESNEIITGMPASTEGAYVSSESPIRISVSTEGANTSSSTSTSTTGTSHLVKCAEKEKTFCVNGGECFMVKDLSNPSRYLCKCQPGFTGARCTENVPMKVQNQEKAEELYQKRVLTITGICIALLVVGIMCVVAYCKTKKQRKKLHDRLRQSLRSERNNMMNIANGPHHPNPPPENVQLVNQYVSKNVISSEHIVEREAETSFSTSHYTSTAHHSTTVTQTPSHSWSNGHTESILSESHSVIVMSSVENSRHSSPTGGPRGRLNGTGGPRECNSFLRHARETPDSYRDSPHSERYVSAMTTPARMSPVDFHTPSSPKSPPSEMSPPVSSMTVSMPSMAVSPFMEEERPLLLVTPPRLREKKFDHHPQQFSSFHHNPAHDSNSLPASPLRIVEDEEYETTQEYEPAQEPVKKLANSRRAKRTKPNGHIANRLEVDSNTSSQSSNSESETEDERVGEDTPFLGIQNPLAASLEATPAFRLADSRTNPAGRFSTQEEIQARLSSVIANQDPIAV
# [7] = system: Neuregulin-1 EGF-like domain; assay: binders of neuregulin-1 EGF-like domain, primary screen, biochemical, small-molecule microarray, 635 nm fluorescence (AID 1081); settings: small-molecule microarray binding, higher = more signal;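 further: binding of the protein to compounds printed on small-molecule microarray slides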
# [8] = FRG1 promoter luciferase signal modulators, primary screen, FRG1 inhibition for FSHD, cell-based, C2C12 myotubes, firefly/Renilla luciferase, luminescence (AID 1084); settings: higher = more signal, called active from +8 up or from −8 down
# [9] = binders of probe aFST on microarray, primary screen, stem cell growth factor project, biochemical, small-molecule microarray, fluorescence 635/667 (AID 1086); settings: higher = more signal;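 further: score merges 667 nm fluorescence with signal-to-noise of each printed compound spot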
# [10] = binders of probe aHhip on microarray, primary screen, stem cell growth factor project, biochemical, small-molecule microarray, fluorescence 635/667 (AID 1087); settings: higher = more signal;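 further: score merges spot fluorescence at 667nm with spot signal to noise ratio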
# [11] = system: PRMT1 (protein arginine N-methyltransferase 1); assay: PRMT1 binders on small-molecule microarrays, primary screen, biochemical, small-molecule microarray, 635 nm fluorescence (AID 1088); settings: small-molecule microarray binding, higher = more signal;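 further: binding of Prmt1 protein to compounds spotted on small-molecule microarray slides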
# [12] = yeast growth modulation, basal conditions, primary screen, YJM789 clinical isolate, OD600, 24 h (AID 1089);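 further: growth of clinical yeast isolate S. cerevisiae YJM 789 seeded 1000 cells per well; test concentration not given here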; settings: S. cerevisiae YJM789 growth, higher = more signal, called active from +8 up or from −8 down
# [13] = fission yeast growth modulation, primary screen, strain 972, OD600, 24 h, no modulator (AID 1090);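 further: basal condition with compound alone and no growth modifier present; test concentration not given here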; settings: S. pombe 972 growth, higher = more signal, called active from +8 up or from −8 down
# [14] = S. cerevisiae growth modulation with rapamycin, primary screen, strain BY4716, OD600, 96 h (AID 1091); settings: higher = more signal, called active from +8 up or from −8 down; further: test concentration not given here
# [15] = molecular target: Torsin-1A-interacting protein 2 (Homo sapiens) (UniProt Q8NFQ8); assay: LULL1 binders on small-molecule microarray, primary screen, cell lysate, human LULL1 lysate, 635/667 nm fluorescence (AID 1092); settings: hLULL1 lysate binding, 635 nm fluorescence, higher = more signal;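 further: probe is lysate of COS7 cells overexpressing human LULL1; score merges per-feature 667 nm fluorescence with signal-to-noise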
# Torsin-1A-interacting protein 2 (Homo sapiens), sequence (Q8NFQ8 whole entry, looked up): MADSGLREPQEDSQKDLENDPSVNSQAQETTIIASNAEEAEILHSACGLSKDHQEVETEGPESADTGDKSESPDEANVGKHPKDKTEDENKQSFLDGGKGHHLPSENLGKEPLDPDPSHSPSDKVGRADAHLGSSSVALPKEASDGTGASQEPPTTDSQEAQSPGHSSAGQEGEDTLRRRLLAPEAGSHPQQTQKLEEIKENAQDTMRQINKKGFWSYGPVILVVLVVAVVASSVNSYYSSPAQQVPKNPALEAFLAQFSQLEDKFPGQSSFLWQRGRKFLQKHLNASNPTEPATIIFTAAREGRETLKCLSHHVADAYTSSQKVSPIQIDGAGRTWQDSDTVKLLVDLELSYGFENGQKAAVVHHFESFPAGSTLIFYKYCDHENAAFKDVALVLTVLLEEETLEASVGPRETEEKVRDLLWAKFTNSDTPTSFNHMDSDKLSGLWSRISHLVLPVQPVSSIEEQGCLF
# [16] = E. coli growth modulation, two-sided OD650, primary screen, E. coli filamentation project, strain DRC41, 24 h (AID 1093); settings: OD650, 24 h, higher = more signal, called active from +8 up or from −8 down;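 further: MC1000 strain lacking acrAB efflux and sulA so SOS filamentation is blocked; test concentration not given here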
# [17] = small-molecule microarray binders of probe aLefty2, primary screen, biochemical, biotinylated probe, 635/667 nm fluorescence (AID 1094); settings: higher = more signal;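 further: score merges spot fluorescence near 667 nm with spot signal-to-noise ratio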
# [18] = system: Noggin (protein binding on small-molecule microarray); assay: Noggin binders on small-molecule microarray, primary screen, biochemical, 635/667 nm fluorescence (AID 1095); settings: 635 nm fluorescence, higher = more signal;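 further: score merges 667 nm feature fluorescence with signal to noise over triplicate slides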
# [19] = molecular target: Neurogenic locus notch homolog protein 3 (Homo sapiens) (UniProt Q9UM47); assay: NOTCH3 binders on small-molecule microarray, primary screen, biochemical, 635/667 nm fluorescence (AID 1096); settings: NOTCH3 binding, 635 nm fluorescence, higher = more signal
# Neurogenic locus notch homolog protein 3 (Homo sapiens), sequence (Q9UM47 whole entry, looked up): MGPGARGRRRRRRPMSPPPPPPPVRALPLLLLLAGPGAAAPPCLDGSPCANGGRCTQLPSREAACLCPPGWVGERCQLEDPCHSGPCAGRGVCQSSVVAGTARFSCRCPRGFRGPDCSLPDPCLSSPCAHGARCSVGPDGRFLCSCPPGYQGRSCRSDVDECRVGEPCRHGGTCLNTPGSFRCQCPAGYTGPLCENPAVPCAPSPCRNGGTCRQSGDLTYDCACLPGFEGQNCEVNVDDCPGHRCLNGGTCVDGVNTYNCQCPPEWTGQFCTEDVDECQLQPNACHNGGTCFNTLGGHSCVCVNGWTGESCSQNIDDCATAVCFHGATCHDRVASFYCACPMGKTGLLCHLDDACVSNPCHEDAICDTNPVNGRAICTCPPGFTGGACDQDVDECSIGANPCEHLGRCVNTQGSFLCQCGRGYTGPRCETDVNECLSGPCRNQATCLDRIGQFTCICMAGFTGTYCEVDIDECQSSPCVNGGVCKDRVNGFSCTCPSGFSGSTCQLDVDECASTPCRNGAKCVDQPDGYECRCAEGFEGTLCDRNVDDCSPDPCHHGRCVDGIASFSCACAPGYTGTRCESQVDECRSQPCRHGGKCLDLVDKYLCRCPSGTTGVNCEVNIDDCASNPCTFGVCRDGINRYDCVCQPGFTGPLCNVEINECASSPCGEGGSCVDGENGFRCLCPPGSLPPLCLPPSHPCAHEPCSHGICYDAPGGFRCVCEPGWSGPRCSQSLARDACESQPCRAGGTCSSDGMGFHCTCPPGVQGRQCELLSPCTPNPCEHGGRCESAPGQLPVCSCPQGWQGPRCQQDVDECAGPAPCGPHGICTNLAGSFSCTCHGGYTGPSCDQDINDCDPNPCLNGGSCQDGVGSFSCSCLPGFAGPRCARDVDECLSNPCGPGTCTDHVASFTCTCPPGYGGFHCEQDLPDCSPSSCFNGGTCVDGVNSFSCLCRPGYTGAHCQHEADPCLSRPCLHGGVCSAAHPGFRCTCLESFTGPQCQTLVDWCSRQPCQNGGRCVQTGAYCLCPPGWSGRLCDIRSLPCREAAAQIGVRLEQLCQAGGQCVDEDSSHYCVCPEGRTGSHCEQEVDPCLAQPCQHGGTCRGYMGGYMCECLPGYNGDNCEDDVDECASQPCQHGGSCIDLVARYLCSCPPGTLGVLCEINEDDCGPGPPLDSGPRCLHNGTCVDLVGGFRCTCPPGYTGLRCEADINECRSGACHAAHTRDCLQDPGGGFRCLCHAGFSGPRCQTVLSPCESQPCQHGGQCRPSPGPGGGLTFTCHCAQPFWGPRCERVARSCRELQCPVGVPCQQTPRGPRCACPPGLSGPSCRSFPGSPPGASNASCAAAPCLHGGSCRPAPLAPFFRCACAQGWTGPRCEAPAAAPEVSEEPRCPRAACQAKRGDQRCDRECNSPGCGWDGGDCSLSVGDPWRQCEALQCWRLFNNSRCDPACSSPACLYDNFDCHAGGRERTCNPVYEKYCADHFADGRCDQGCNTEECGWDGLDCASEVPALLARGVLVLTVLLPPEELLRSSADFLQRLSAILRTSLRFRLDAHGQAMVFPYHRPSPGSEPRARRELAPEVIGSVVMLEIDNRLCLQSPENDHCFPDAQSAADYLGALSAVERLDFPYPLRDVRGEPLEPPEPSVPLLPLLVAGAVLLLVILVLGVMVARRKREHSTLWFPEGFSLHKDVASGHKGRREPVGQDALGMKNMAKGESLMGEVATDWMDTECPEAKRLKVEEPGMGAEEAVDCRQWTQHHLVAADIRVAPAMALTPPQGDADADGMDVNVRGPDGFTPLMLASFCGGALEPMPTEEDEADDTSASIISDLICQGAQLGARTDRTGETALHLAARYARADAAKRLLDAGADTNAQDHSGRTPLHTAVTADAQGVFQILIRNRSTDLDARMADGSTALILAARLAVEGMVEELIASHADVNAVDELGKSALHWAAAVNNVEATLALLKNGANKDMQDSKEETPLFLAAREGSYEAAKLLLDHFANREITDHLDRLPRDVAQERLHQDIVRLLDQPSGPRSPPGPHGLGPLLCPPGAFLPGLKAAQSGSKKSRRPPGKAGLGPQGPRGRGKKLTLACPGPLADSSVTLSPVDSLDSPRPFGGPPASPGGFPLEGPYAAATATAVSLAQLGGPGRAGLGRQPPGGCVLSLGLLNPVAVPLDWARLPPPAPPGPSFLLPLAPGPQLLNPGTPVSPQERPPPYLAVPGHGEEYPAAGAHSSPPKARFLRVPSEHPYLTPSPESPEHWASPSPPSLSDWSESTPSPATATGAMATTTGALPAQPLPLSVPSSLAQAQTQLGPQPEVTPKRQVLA
# [20] = small-molecule microarray binders of probe aEGFR, primary screen, biochemical, biotinylated probe, 635/667 nm fluorescence (AID 1097); settings: higher = more signal;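 further: probe is a biotinylated anti-EGFR antibody binding compounds printed on slides; score combines fluorescence near 667 nm and signal to noise of each spot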
Compound,composite z-score [1],composite z-score [2],composite z-score [3],composite z-score [4],composite z-score [5],composite z-score [6],composite z-score [7],z-score [8],composite z-score [9],composite z-score [10],composite z-score [11],z-score [12],z-score [13],z-score [14],composite z-score [15],z-score [16],composite z-score [17],composite z-score [18],composite z-score [19],composite z-score [20]
C=C(/C(=C/C[C@H](OC(=O)c1ccncc1)c1ccccc1OCCO)c1cc(C(=O)OC)ccc1OC)C(C)C,-0.0165,0.229,-0.01,0.605,0.267,1.1,1.28,-1 (inactive),0.265,-0.249,1.43,0.363 (inactive),0.115 (inactive),2.11 (inactive),2.74,0.329 (inactive),-0.159,0.691,1.13,-0.112
COc1ccc(CC[C@H](O)c2cccc(OCC(=O)OC(C)(C)C)c2)cc1,-0.386,1.08,0.106,0.359,0.966,0.576,0.977,-0.0488 (inactive),0.736,0.136,1.55,-2.98 (inactive),-3.06 (inactive),28.1 (active),2.12,0.362 (inactive),0.165,0.956,1.09,0.0656
CCCC=C(CCC)[C@@H](NS(=O)(=O)c1ccc(Cl)cc1)c1ccccc1,0.329,-0.558,0.106,-0.243,0.191,-0.223,-0.358,0.909 (inactive),-0.0037,0.0251,0.61,0.286 (inactive),0.319 (inactive),1.61 (inactive),1.1,-0.829 (inactive),-0.0916,-0.135,-0.682,-0.125
O=C1O[C@H](c2ccccc2)[C@H](c2ccccc2)N2[C@H]1[C@@H](C(=O)NC[C@H](O)c1ccccc1)[C@]1(C(=O)Nc3ccc(C#CCCO)cc31)[C@H]2c1ccccc1OCCO,-0.211,0.307,-0.141,0.453,0.253,1.25,1.34,-0.0302 (inactive),0.152,0.0505,1.54,1.14 (inactive),-2.23 (inactive),3.41 (inactive),2.22,1.19 (inactive),-0.0499,0.795,0.325,-0.139
O=C1O[C@@H](c2ccccc2)[C@@H](c2ccccc2)N2[C@@H](c3ccc(OCCO)cc3)[C@]3(C(=O)Nc4ccc(C#CCCO)cc43)[C@@H](C(=O)Nc3nc4ccccc4s3)[C@H]12,0.0758,0.482,-0.0316,0.444,1.03,1.14,1.07,0.28 (inactive),1.27,-0.0241,1.5,1.32 (inactive),0.415 (inactive),1.72 (inactive),3.06,2.55 (inactive),-0.0826,0.677,1.06,-0.0531
C=CC[C@]1(C(=O)NCCCOC)N=C(c2ccc(OCCCO)cc2)O[C@H]1c1ccccc1,0.272,-0.188,0.0823,-0.179,-0.664,1.87,1.33,0.364 (inactive),1.04,-0.0237,0.36,-0.193 (inactive),-0.266 (inactive),-0.739 (inactive),3.29,0.753 (inactive),0.037,-0.0071,-0.0832,-0.146
NCCCC[C@@H]1NC(=O)[C@H]2C[C@@H](C(=O)NCc3ccc(F)cc3)[C@@H](c3ccc(O)cc3)N2C1=O,1.85,0.0239,0.113,0.492,0.531,2.12,1.3,5.15 (inactive),1.75,0.0947,1.3,0.804 (inactive),0.368 (inactive),0.656 (inactive),3.3,-0.656 (inactive),0.726,1.09,0.997,0.149
CC(=O)c1ccc(C(O)C2C=CC3C(=O)NC(=O)C3N2Nc2ccc(Cl)cc2Cl)cc1 (stereo not given),0.863,0.37,0.045,0.606,1.01,1.72,0.669,1.12 (inactive),0.462,-0.106,-0.002,0.727 (inactive),0.973 (inactive),1.14 (inactive),3,-1.08 (inactive),0.0277,-0.742,0.424,-0.0828
O=C(NCCO)C1=C[C@H](Oc2ccccc2I)[C@@H](O)[C@H](NCc2ccc(F)cc2)C1,0.175,0.917,-0.145,1.38,-0.627,-0.835,-1.68,-0.766 (inactive),-0.459,0.0722,0.517,0.0567 (inactive),-20.5 (active),-0.455 (inactive),-0.992,-0.909 (inactive),-0.212,1.66,-0.0545,-0.202
